Test results as given in ChEMBL document CHEMBL1157539, “Thousands of chemical starting points for antimalarial lead identification” (Nature, 2010).
In all, about 13,000 compounds were measured (“IFI”: median about 4, highest 2% from about 17 on). What follows is part of a selection rich in the highest values, with near analogues and random picks from the rest.

Assay: GSK_TCMDC: Inhibition Frequency Index (IFI). The number of non-kinase HTS assays where a compound showed > 50 % inhibition, expressed as a percentage of the number of such assays in which the compound was tested
Format: functional

Going from CNc1nc(Nc2ccccc2C)nc2ccccc12 to Nc1nc(Nc2cccc(O)c2)nc2ccccc12, the IFI rises from 2.21% to 5.04%.

Compared with CC(c1cccc(Nc2nccc(-c3c(-c4cccc(NC(=O)c5c(F)cccc5F)c4)nn4ccccc34)n2)c1)S(C)(=O)=O (centres undefined), COc1cc(NC(=O)c2sc(-c3ccc(Cl)cc3)cc2NC(=O)c2cccnc2)ccc1OCCN1CCCC1 is higher in IFI: 6.31% for the first, 7.19% for the second.

Compared with O=S(=O)(c1c(Cl)cc(Cl)cc1Cl)N1CCCCC(c2ccc(C(F)(F)F)cc2)=N1, OCC1CCN(Cc2cccc(-c3cccc(-c4nc5cc(C(F)(F)F)ccc5[nH]4)c3)c2)CC1 is higher in IFI: 1.5% for the first, 5.83% for the second.

First: Nc1nc(O)c2c(n1)CCc1c(Br)cccc1-2
Second: Cc1ccc(F)cc1-c1cc(N2CCCN(C(=O)c3ccc(Br)o3)CC2)ncn1
The IFI of the first is higher: 2.31% for the first, 0% for the second.

Compared with COc1ccccc1C1CCN(C2CCC(NC(=O)/C=C/c3ccc(OC(F)(F)F)cc3)CC2)CC1 (centres undefined), O=C(/C=C/c1ccccc1Cl)Nc1ccc(Br)c(OCCN2CCCCC2)c1 is lower in IFI: 11.7% for the first, 5.52% for the second.

Compared with CCC[C@@H]([C@@H](CC1CCCCC1)C(=O)N[C@H](C(=O)Nc1nccc(N)n1)C(C)(C)C)N(O)C=O, NC[C@H](CC1CCCCC1)NC(=O)c1ccc(-c2ccnc3[nH]ccc23)s1 is higher in IFI: 2.86% for the first, 22.2% for the second.

Going from NCC(NC(=O)c1ccc(-c2c[nH]c3ncccc23)s1)c1ccccc1 (centres undefined) to Cc1c(Cn2nc(Cl)c(N3CCNCC3)cc2=O)cccc1NC(=O)Nc1ccc(-c2ccccc2)cc1, the IFI falls from 16.1% to 10.8%.

Compared with CCCCCCOc1ccc(C(=O)NCCCC2CCCN(CCCCCNC(=O)C=Cc3ccc(Cl)c(Cl)c3)C2)cc1 (centres undefined), CCC(C)(C)c1ccc(S(=O)(=O)Nc2ccc(Cl)c(OCCN3CCCCC3)c2)cc1 is higher in IFI: 6.87% for the first, 43.1% for the second.

Compared with CC(C)(C)OC(=O)N[C@@H](Cc1ccccc1)C(=O)Nc1cccc(-c2cccc(NC(=O)[C@H](Cc3ccccc3)NC(=O)OC(C)(C)C)c2)c1, COC(=O)C(c1ccc(NC(=O)[C@H](CC(C)C)NC(=O)OC(C)(C)C)cc1)c1ccc(NC(=O)[C@H](CC(C)C)NC(=O)OC(C)(C)C)cc1 is lower in IFI: 0.72% for the first, 0% for the second.

Compared with C=CCc1ccc(C[C@H](NC(=O)OC(C)(C)C)C(=O)OC)cc1, COc1ccc(CNC2CCN(C)CC2)cc1-c1cccc(S(=O)(=O)NCc2ccccc2)c1 is lower in IFI: 18.9% for the first, 11% for the second.

First: CCSc1ccc(C)cc1CON1C(N)=NC(N)=NC1(C)C
Second: COc1ccc2c(=NN=Cc3ccccc3Cl)cc(C)[nH]c2c1
The IFI of the first is higher: 6.34% for the first, 3.65% for the second.

First: ON=C1c2cc(OCCN3CCCCC3)c(Cl)cc2-c2cc(Cl)c(OCCN3CCCCC3)cc21
Second: O=c1c2ccc(F)cc2sn1-c1ccc(Cl)cc1
The IFI of the first is lower: 9.42% for the first, 23.9% for the second.
